# Data published in the supplement of paper PMC6658780.
# Where a name gives a salt, the structure may show the parent alone. ± gives the standard deviation of the averaged measurements.
# System: Klebsiella pneumoniae KPC-119
# Test: percent growth inhibition of drug + antibiotic vs DMSO control; higher = more growth inhibition
# Conditions: antibiotic (0.125x MIC): meropenem; 7 µM
row,SMILES,percent growth inhibition
1,CC(=O)OC[C@H]1O[C@@H]([S-])[C@H](OC(C)=O)[C@@H](OC(C)=O)[C@@H]1OC(C)=O.CCP(CC)CC.[Au+] [Auranofin],98.3 ± 1.4%
2,O=c1[nH]c(=O)n([C@H]2C[C@H](O)[C@@H](CO)O2)cc1F [Floxuridine],89.6 ± 10%
3,O=C(O)c1cn(-c2ccc(F)cc2)c2cc(N3CCNCC3)c(F)cc2c1=O [Sarafloxacin],99.613 ± 0.042%

# Same assay, conditions: antibiotic (0.125x MIC): meropenem; 20 µM
row,SMILES,percent growth inhibition
1,CC(=O)OC[C@H]1O[C@@H]([S-])[C@H](OC(C)=O)[C@@H](OC(C)=O)[C@@H]1OC(C)=O.CCP(CC)CC.[Au+] [Auranofin],99.5 ± 0.13%
2,CO[C@H]1/C=C/O[C@@]2(C)Oc3c(C)c(O)c4c(c3C2=O)C2=NC3(CCN(CC(C)C)CC3)NC2=C(NC(=O)/C(C)=C\C=C\[C@H](C)[C@H](O)[C@@H](C)[C@@H](O)[C@@H](C)[C@H](OC(C)=O)[C@@H]1C)C4=O [Rifabutin],99.645 ± 0.017%
3,O=c1[nH]c(=O)n([C@H]2C[C@H](O)[C@@H](CO)O2)cc1F [Floxuridine],98.5 ± 1.4%
4,O=C(O)c1cn(-c2ccc(F)cc2)c2cc(N3CCNCC3)c(F)cc2c1=O [Sarafloxacin],83.6 ± 19%

# System: Klebsiella pneumoniae NCTC-13439
# Test: as above
# Conditions: antibiotic (0.125x MIC): ciprofloxacin; 7 µM
row,SMILES,percent growth inhibition
1,CC[C@H]1OC(=O)[C@H](C)[C@@H](O[C@H]2C[C@@](C)(OC)[C@@H](O)[C@H](C)O2)[C@H](C)[C@@H](O[C@@H]2O[C@H](C)C[C@H](N(C)C)[C@H]2O)[C@](C)(O)C[C@@H](C)CN(C)[C@H](C)[C@@H](O)[C@]1(C)O [Azithromycin],44.5 ± 5.6%
2,CC(=O)OC[C@H]1O[C@@H]([S-])[C@H](OC(C)=O)[C@@H](OC(C)=O)[C@@H]1OC(C)=O.CCP(CC)CC.[Au+] [Auranofin],10.8 ± 5.5%
3,CO[C@H]1/C=C/O[C@@]2(C)Oc3c(C)c(O)c4c(c3C2=O)C2=NC3(CCN(CC(C)C)CC3)NC2=C(NC(=O)/C(C)=C\C=C\[C@H](C)[C@H](O)[C@@H](C)[C@@H](O)[C@@H](C)[C@H](OC(C)=O)[C@@H]1C)C4=O [Rifabutin],21.5 ± 7.5%
4,CO[C@H]1/C=C/O[C@@]2(C)Oc3c(C)c(O)c4c(O)c(c5c(nc6cc(C)ccn65)c4c3C2=O)NC(=O)/C(C)=C\C=C\[C@H](C)[C@H](O)[C@@H](C)[C@@H](O)[C@@H](C)[C@H](OC(C)=O)[C@@H]1C [Rifaximin],-1.2 ± 3.8%
5,O=c1[nH]c(=O)n([C@H]2C[C@H](O)[C@@H](CO)O2)cc1F [Floxuridine],64.6 ± 15%
6,O=C1OCCN1/N=C/c1ccc([N+](=O)[O-])o1 [Furazolidone],17 ± 1.2%
7,O=C(O)c1cn(-c2ccc(F)cc2)c2cc(N3CCNCC3)c(F)cc2c1=O [Sarafloxacin],59.24 ± 0.15%

# Same assay, conditions: antibiotic (0.125x MIC): ciprofloxacin; 20 µM
row,SMILES,percent growth inhibition
1,CC[C@H]1OC(=O)[C@H](C)[C@@H](O[C@H]2C[C@@](C)(OC)[C@@H](O)[C@H](C)O2)[C@H](C)[C@@H](O[C@@H]2O[C@H](C)C[C@H](N(C)C)[C@H]2O)[C@](C)(O)C[C@@H](C)CN(C)[C@H](C)[C@@H](O)[C@]1(C)O [Azithromycin],99.666 ± 0.042%
2,CO[C@H]1/C=C/O[C@@]2(C)Oc3c(C)c(O)c4c(O)c(c5c(nc6cc(C)ccn65)c4c3C2=O)NC(=O)/C(C)=C\C=C\[C@H](C)[C@H](O)[C@@H](C)[C@@H](O)[C@@H](C)[C@H](OC(C)=O)[C@@H]1C [Rifaximin],50.5 ± 1.9%
3,O=c1[nH]c(=O)n([C@H]2C[C@H](O)[C@@H](CO)O2)cc1F [Floxuridine],99.05 ± 0.42%
4,O=C1OCCN1/N=C/c1ccc([N+](=O)[O-])o1 [Furazolidone],99.97 ± 0.19%
5,O=C(O)c1cn(-c2ccc(F)cc2)c2cc(N3CCNCC3)c(F)cc2c1=O [Sarafloxacin],99.59 ± 0.23%

# Same assay, conditions: antibiotic (0.125x MIC): tigecycline; 7 µM
row,SMILES,percent growth inhibition
1,CC[C@H]1OC(=O)[C@H](C)[C@@H](O[C@H]2C[C@@](C)(OC)[C@@H](O)[C@H](C)O2)[C@H](C)[C@@H](O[C@@H]2O[C@H](C)C[C@H](N(C)C)[C@H]2O)[C@](C)(O)C[C@@H](C)CN(C)[C@H](C)[C@@H](O)[C@]1(C)O [Azithromycin],64.2 ± 2.8%
2,CO[C@H]1/C=C/O[C@@]2(C)Oc3c(C)c(O)c4c(O)c(c(/C=N/N5CCN(C6CCCC6)CC5)c(O)c4c3C2=O)NC(=O)/C(C)=C\C=C\[C@H](C)[C@H](O)[C@@H](C)[C@@H](O)[C@@H](C)[C@H](OC(C)=O)[C@@H]1C [Rifapentine],14.7 ± 5.3%
3,NC[C@@H]1O[C@H](O[C@H]2[C@@H](O)[C@H](O[C@@H]3[C@@H](O)[C@H](N)C[C@H](N)[C@H]3O[C@H]3O[C@H](CO)[C@@H](O)[C@H](O)[C@H]3N)O[C@@H]2CO)[C@H](N)[C@@H](O)[C@@H]1O [Paromomycin sulfate],6.3 ± 3%
4,CO[C@H]1/C=C/O[C@@]2(C)Oc3c(C)c(O)c4c(O)c(c5c(nc6cc(C)ccn65)c4c3C2=O)NC(=O)/C(C)=C\C=C\[C@H](C)[C@H](O)[C@@H](C)[C@@H](O)[C@@H](C)[C@H](OC(C)=O)[C@@H]1C [Rifaximin],7.05 ± 5.2%
5,CN[C@@H]1[C@@H](O[C@H]2O[C@H](CO)[C@@H](N)[C@H](O)[C@H]2O)OC2C[C@@H](N)[C@@H](O[C@H]3[C@H](O)[C@@H](O)[C@H](N)C[C@@H]3N)OC2[C@@H]1O (stereo partly drawn) [Apramycin],35.7 ± 13%
6,O=C1OCCN1/N=C/c1ccc([N+](=O)[O-])o1 [Furazolidone],26.3 ± 2.4%
7,OCCOCCN1CCN(C2=Nc3ccccc3Sc3ccccc32)CC1 [Quetiapine hemifumarate],-9.2 ± 16%
8,O=C(O)c1cn(-c2ccc(F)cc2)c2cc(N3CCNCC3)c(F)cc2c1=O [Sarafloxacin],50 ± 14%
9,CN(C)c1ccc(O)c2c1C[C@H]1C[C@H]3[C@H](N(C)C)C(O)=C(C(N)=O)C(=O)[C@@]3(O)C(O)=C1C2=O [Minocycline hydrochloride],-1.9 ± 6.7%
